Experimental data reported in PubChem BioAssay (NCATS).
Results filed as inconclusive are left out. Calls of active or inactive are those of the source. Unless noted, the call rests on the fitted dose curve; in most records, active means well fitted curve in the direction sought with a large enough effect; inconclusive means small, poorly fitted or top-dose-only effect, or another doubt; inactive means no such curve, though single readings can be large; an effect the other way counts as inactive or inconclusive.

Columns and labels:
[1] = Cell Viability - LYMP1-002 - Assay at 16 hr (AID 948)
Procedure, shortened: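 LYMP1-002 human lymphoblastoid cells, 2500/well, were treated with compounds for 16 hr at 37 C in complete medium. Viability was read as intracellular ATP by CellTiter-Glo luminescence, and AC50 was derived from a Hill fit to concentration-response data.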

[2] = MultiTox-Fluor Cytotoxicity Assay - LYMP1-002 - Live Cells (AID 955);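 further: cells exposed to compound for 16 hours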
Procedure, shortened: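 Cells were seeded at 2500 per well and incubated 5 hr. Compounds were then added for 16 hr at 37 C, followed by MultiTox-Fluor reagent for 60 min at room temperature and fluorescence reading of viable-cell protease signal.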

[3] = MultiTox-Fluor Cytotoxicity Assay - LYMP1-002 - Dead Cells (AID 960);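 further: cells exposed to compound for 16 h at 37 °C; nearly all actives have a fitted effect of over 60% in size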
Procedure, shortened: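 Cells were plated, rested 5 hr, then treated with compound dilution series for 16 hr at 37 C. After adding substrate reagent and 60 min at room temperature, dead-cell protease fluorescence gave concentration-response curves fitted by the Hill equation.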

[4] = MultiTox-Fluor Cytotoxicity Assay - LYMP1-003 - Dead Cells (AID 961);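 further: cells exposed to compound for 16 h at 37 °C; nearly all actives have a fitted effect of over 70% in size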
Procedure, shortened: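 LYMP1-003 lymphoblastoid, 2500 cells/well, 5 hr settle then 16 hr cpd at 37 C; MultiTox-Fluor reagent 60 min RT; Ex/Em 485/520 dead-cell signal; norm. DMSO = 0%, 15 uM tetraoctylammonium bromide = 100%; Hill AC50.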

[5] = MultiTox-Fluor Cytotoxicity Assay - LYMP1-003 - Live Cells (AID 962);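 further: cells exposed to compound for 16 hours at 37 °C; cytotoxic hits lower the live-cell protease signal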
Procedure, shortened: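 Acute cytotoxicity is scored as a drop in live-cell protease activity in human lymphoblastoid LYMP1-003 cells after 16 hr compound exposure at 37 C. AC50 values come from Hill-equation modelling of concentration-response data.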

[6] = Cell Viability - LYMP1-003 - Assay at 24 hr (AID 963)
Procedure, shortened: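 Cytotoxicity is scored as a concentration-dependent fall in ATP-linked luciferase signal in human lymphoblastoid LYMP1-003 cells treated 24 hr at 37 C in complete culture medium.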

[7] = Cell Viability - LYMP1-003 - Assay at 40 hr (AID 964); further: series mostly up to about 92 µM; nearly all actives have a fitted effect of over 60% in size
Procedure, shortened: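 Luminescent ATP signal (CellTiter-Glo) served as the viability read-out after 40 hr compound treatment of human lymphoblastoid LYMP1-003 cells at 37 C. Decreases in ATP were fitted with the Hill equation to give AC50.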

[8] = Cell Viability - LYMP2-003 (AID 965);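 further: cells exposed to compounds for 24 h before reading; nearly all actives have a fitted effect of over 50% in size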
Procedure, shortened: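 Human lymphoblastoid LYMP2-003 cells, 2500/well, exposed to compounds for 24 h at 37 C in complete medium. Viability read as intracellular ATP by CellTiter-Glo luminescence; AC50 from Hill-equation fits of qHTS concentration-response data.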

[9] = Cell Viability - LYMP2-004 (AID 966); further: nearly all actives have a fitted effect of over 65% in size
Procedure, shortened: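 qHTS cytotoxicity: human lymphoblastoid line, 24 hr compound treatment, 37 C, complete medium. Viability read as cellular ATP via luciferase luminescence; tetraoctylammonium bromide served as positive control.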

[10] = Cell Viability - LYMP2-005 (AID 967); further: series mostly up to about 92 µM
Procedure, shortened: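 Human lymphoblastoid LYMP2-005 cells, 2,500 per well in complete medium, rested 5 h at 37C then compound-treated 24 h at 37C. Intracellular ATP read by CellTiter-Glo luminescence after 30 min at room temperature; AC50 from Hill-equation fits of concentration-response data.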

[11] = Cell Viability - LYMP2-009 (AID 968); further: series mostly up to about 92 µM; nearly all actives have a fitted effect of over 55% in size
[12] = Cell Viability - LYMP2-011 (AID 969); further: nearly all actives have a fitted effect of over 60% in size
Procedure, shortened: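 In this qHTS cytotoxicity format, compounds are tested across concentrations on human lymphoblastoid cells in complete medium for 24 hours at 37 C. Viability is taken as cellular ATP measured by luciferase luminescence.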

[13] = Cell Viability - LYMP2-013 (AID 970); further: series mostly up to about 92 µM; nearly all actives have a fitted effect of over 55% in size
Procedure, shortened: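 Cytotoxicity is scored as a concentration-dependent drop in intracellular ATP in human lymphoblastoid cells after 24 hr compound exposure at 37 C. ATP is quantified by luciferase luminescence, and AC50 values come from Hill-equation modeling.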

[14] = Cell Viability - LYMP2-015 (AID 971); further: nearly all actives have a fitted effect of over 55% in size
Procedure, shortened: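 Cells are seeded at 2500 per well and incubated 5 hr at 37 C. Compounds are added across a concentration series for 24 hr at 37 C. CellTiter-Glo is added, and luminescence is read after 30 min at room temperature.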

[15] = Cell Viability - LYMP2-017 (AID 972); further: series mostly up to about 92 µM; nearly all actives have a fitted effect of over 55% in size
Procedure, shortened: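 Cytotoxicity is scored as a concentration-dependent drop in cellular ATP in a human lymphoblastoid line after 24 hr treatment at 37 C. Values are AC50s from Hill-equation modelling.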

[16] = Cell Viability - LYMP2-019 (AID 973); further: nearly all actives have a fitted effect of over 55% in size
Procedure, shortened: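 Cytotoxicity is scored as a concentration-dependent drop in cellular ATP after cells (2500/well) receive compound for 24 hr at 37 C. Tetraoctylammonium bromide serves as positive control.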

[17] = Cell Viability - LYMP2-021 (AID 974)
Procedure, shortened: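 Loss of cellular ATP, measured with a luciferase-based CellTiter-Glo readout, serves as the toxicity signal in human lymphoblastoid cells treated for 24 hours at 37 C. Potency is reported as AC50 from a standard Hill model.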

[18] = Cell Viability - LYMP2-023 (AID 975)
Procedure, shortened: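 Steps: seed 2500 human lymphoblastoid cells per well, incubate 5 hr at 37 C, add compound for 24 hr at 37 C, add CellTiter-Glo, hold 30 min at room temperature, read luminescence. AC50 derived by Hill modelling.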

[19] = Cell Viability - LYMP2-025 (AID 976); further: series mostly up to about 92 µM
Procedure, shortened: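 Acute cytotoxicity is scored as a concentration-dependent fall in intracellular ATP, measured by luciferase luminescence, in human lymphoblastoid LYMP2-025 cells exposed to compound for 24 hours at 37 C. AC50 values come from standard Hill fits.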

[20] = target: Pyruvate kinase PKM (Homo sapiens) (UniProt P14618); experiment: qHTS Assay for Activators of Human Muscle Pyruvate Kinase (AID 954; active means well fitted curve in the direction sought with a large enough effect, not every such curve was filed as active)
Sequence of Pyruvate kinase PKM (Homo sapiens) (P14618 whole entry, looked up): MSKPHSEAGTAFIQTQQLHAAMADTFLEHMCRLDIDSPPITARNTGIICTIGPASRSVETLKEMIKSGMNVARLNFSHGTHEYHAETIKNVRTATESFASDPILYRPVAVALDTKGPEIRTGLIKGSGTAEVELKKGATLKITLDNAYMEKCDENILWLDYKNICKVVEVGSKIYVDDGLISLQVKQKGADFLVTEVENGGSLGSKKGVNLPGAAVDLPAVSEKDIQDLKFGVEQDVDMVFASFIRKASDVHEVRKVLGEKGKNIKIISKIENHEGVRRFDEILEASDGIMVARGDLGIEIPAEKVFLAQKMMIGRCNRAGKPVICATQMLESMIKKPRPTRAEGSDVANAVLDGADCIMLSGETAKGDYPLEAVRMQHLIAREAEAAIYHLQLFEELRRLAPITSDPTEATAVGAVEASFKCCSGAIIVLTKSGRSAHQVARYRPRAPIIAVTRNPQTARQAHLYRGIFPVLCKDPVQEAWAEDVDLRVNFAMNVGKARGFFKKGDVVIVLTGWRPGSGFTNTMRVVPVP
Procedure, shortened: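 PKM2, human, >95% pure, 0.1 nM; PEP 0.5 mM (Km), ADP 0.1 mM; 50 mM imidazole pH 7.2, 50 mM KCl, 0.01% Tween 20, 0.05% BSA; 1 h RT; luciferase luminescence readout.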

Measured: outcome

COC(C)=O
inactive: [1] | [2] | [3] | [4] | [5] | [6] | [7] | [8] | [9] | [10] | [11] | [12] | [13] | [14] | [15] | [16] | [17] | [18] | [19]

C=Cc1ccccc1
inactive: [1] | [2] | [3] | [4] | [5] | [6] | [7] | [8] | [9] | [11] | [12] | [13] | [14] | [15] | [16] | [17] | [18] | [19]

O=C(O)CC(O)(CC(=O)O)C(=O)O
inactive: [1] | [2] | [3] | [4] | [5] | [6] | [7] | [8] | [9] | [10] | [11] | [12] | [15] | [18] | [19]

Cc1ccc(OC[C@H](O)[C@H](C)NC(C)C)c2c1CCC2
inactive: [20]

CN(C)Cc1ccccc1
inactive: [1] | [2] | [3] | [4] | [5] | [6] | [7] | [8] | [9] | [10] | [11] | [12] | [13] | [14] | [15] | [16] | [17] | [18] | [19]

CCCCCCCCCC(=O)O
inactive: [1] | [2] | [3] | [4] | [5] | [6] | [7] | [8] | [9] | [10] | [11] | [12] | [13] | [14] | [15] | [16] | [17] | [18] | [19]

NCCCC(=O)O
inactive: [20]

CN[C@H]1CC[C@@H](c2ccc(Cl)c(Cl)c2)c2ccccc21
inactive: [20]
